The record followed here is PMC7862700, “An all-to-all approach to the identification of sequence-specific readers for epigenetic DNA modifications on cytosine”.

What all share (test): DAPPL (digital affinity profiling via proximity ligation, sequencing); 10 mM Tris-HCl pH 7.5, 50 mM NaCl, 1 mM DTT, 4% glycerol, room temperature, 30 min; GST-TFs on glutathione beads, 16-mer random dsDNA library, 0.1% formaldehyde crosslink after washing; high values mean tight binding
For one assay, the target named is T1, FLI1 (Homo sapiens, UniProt Q01543 1-452).
T1 sequence: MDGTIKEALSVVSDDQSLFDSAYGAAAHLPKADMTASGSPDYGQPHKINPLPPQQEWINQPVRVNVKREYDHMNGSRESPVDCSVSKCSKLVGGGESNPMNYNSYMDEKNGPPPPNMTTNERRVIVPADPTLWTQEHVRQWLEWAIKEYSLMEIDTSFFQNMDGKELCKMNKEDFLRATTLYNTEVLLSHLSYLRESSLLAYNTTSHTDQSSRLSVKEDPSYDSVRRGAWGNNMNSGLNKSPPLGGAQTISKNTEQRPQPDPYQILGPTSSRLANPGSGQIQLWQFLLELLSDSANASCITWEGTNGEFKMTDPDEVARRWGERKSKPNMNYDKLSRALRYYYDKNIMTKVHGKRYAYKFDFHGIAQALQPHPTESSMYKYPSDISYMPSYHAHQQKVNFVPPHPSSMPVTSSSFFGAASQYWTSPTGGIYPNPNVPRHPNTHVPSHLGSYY
The note with it: protein: recombinant; tags: N-terminal GST; dsDNA, one strand shown. In outline: (§1)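 Beads coated with glutathione captured GST-fused human transcription factors that had been expressed in yeast, and the factors were then given DNA barcodes and pooled with a tag-only sample. The pools were incubated with 200 nmole of a random double-stranded 16-mer DNA library in Tris/NaCl/DTT/glycerol buffer for 30 min at room temperature, washed, crosslinked with 0.1% formaldehyde and proximity-ligated with BsaI/T4 ligase at 37 °C for 1 h. PCR amplification and Illumina NextSeq500 sequencing came last. Binding signal is each hexamer's read frequency for a factor divided by its frequency for the tag-only sample.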

The target of a further assay is T2, ELK1 (Homo sapiens, UniProt P19419 1-428).
T2 sequence: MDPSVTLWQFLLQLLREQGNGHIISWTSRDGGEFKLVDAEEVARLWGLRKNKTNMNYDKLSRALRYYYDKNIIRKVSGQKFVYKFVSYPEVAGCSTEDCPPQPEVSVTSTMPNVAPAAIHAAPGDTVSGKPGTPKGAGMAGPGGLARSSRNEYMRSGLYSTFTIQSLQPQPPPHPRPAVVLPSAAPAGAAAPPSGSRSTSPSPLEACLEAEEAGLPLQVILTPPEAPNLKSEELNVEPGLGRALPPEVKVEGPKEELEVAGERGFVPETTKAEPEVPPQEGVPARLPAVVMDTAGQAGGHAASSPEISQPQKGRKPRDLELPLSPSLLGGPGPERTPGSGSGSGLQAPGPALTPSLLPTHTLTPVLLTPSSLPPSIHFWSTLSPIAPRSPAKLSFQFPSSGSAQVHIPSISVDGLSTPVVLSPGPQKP
The note with it: protein: recombinant; tags: N-terminal GST; dsDNA, one strand shown. In outline:
as §1

The target of another assay is T3, GABPA (Homo sapiens, UniProt Q06546 1-454).
T3 sequence: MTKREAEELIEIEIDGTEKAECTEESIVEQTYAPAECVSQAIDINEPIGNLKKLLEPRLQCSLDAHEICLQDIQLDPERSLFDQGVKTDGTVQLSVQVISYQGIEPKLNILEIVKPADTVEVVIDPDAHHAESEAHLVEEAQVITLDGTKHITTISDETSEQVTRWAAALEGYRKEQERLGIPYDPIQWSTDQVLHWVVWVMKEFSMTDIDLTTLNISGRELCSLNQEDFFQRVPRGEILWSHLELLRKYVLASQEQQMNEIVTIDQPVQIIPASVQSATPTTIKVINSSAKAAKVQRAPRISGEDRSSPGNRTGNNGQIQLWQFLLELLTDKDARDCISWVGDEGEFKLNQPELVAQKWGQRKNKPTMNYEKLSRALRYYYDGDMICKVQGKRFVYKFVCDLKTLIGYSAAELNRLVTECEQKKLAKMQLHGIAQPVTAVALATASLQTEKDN
The note with it: protein: recombinant; tags: N-terminal GST; dsDNA, one strand shown. In outline:
as §1

Another assay has as its target T4, ERG (Homo sapiens, UniProt P11308 1-479).
T4 sequence: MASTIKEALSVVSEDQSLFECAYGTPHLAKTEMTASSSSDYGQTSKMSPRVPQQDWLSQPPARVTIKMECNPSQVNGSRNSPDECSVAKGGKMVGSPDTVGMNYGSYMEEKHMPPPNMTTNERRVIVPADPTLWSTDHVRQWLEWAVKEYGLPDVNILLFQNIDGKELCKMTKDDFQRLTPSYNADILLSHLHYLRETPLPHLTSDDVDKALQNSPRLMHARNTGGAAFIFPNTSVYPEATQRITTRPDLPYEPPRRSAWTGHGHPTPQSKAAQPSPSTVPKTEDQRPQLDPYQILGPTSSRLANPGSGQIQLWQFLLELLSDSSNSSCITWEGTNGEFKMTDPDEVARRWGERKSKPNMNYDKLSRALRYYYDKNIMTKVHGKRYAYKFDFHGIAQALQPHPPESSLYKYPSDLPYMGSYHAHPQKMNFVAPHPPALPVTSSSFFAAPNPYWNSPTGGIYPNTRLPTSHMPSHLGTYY
To be noted: protein: recombinant; tags: N-terminal GST; dsDNA, one strand shown. The procedure, abridged:
as §1

The target in a further assay is ELF1 (Homo sapiens, UniProt P32519 1-619). To be noted: protein: recombinant; tags: N-terminal GST; dsDNA, one strand shown. In outline: as §1
The target in a further assay is T5, EHF (Homo sapiens, UniProt Q9NZC4 1-300).
T5 sequence: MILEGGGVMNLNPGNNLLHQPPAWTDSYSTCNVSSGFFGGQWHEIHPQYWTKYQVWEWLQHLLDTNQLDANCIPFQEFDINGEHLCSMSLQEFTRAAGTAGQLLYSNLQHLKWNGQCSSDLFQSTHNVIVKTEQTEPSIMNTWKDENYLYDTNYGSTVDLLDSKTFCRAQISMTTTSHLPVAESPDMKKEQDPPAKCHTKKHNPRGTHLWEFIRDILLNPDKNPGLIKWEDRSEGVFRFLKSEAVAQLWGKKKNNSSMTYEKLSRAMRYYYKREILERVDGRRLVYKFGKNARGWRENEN
The note with it: protein: recombinant; tags: N-terminal GST; dsDNA, one strand shown. The procedure, abridged:
as §1

A further assay addresses SPI1 (Homo sapiens, UniProt P17947 1-270). To be noted: protein: recombinant; tags: N-terminal GST; dsDNA, one strand shown. In outline:
as §1

In another assay the target is T6, ELK3 (Homo sapiens, UniProt P41970 1-407).
T6 sequence: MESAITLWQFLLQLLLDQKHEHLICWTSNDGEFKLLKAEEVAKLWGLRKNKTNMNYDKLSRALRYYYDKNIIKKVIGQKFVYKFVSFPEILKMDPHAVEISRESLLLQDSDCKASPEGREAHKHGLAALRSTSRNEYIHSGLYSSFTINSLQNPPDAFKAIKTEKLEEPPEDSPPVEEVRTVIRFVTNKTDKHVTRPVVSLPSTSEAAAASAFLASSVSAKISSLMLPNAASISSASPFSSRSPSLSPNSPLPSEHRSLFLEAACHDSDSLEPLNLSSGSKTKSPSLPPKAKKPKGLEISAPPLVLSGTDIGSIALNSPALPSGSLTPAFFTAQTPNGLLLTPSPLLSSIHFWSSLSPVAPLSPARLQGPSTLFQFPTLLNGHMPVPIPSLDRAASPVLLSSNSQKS
The note with it: protein: recombinant; tags: N-terminal GST; dsDNA, one strand shown. In outline:
as §1

The target of a further assay is ETV5 (Homo sapiens, UniProt P41161 1-510). To be noted: protein: recombinant; tags: N-terminal GST; dsDNA, one strand shown. In outline: as §1
In another assay the target is HSF1 (Homo sapiens, UniProt Q00613 1-529). To be noted: protein: recombinant; tags: N-terminal GST; chain copies: 3; dsDNA, one strand shown. The procedure, abridged:
as §1

A further assay addresses T7, SPIC (Homo sapiens, UniProt Q8N5J4 1-248).
T7 sequence: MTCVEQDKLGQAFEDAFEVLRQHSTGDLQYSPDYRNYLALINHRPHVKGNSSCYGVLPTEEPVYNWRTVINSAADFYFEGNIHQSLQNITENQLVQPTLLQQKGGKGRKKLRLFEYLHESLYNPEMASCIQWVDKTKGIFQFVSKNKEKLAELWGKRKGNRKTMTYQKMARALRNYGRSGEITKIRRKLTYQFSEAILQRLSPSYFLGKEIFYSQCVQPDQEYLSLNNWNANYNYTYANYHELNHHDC
To be noted: protein: recombinant; tags: N-terminal GST; dsDNA, one strand shown. The procedure, abridged: as §1

The target of the next assay is ELF4 (Homo sapiens, UniProt Q99607 1-663). To be noted: protein: recombinant; tags: N-terminal GST; dsDNA, one strand shown. In outline:
as §1

A further assay concerns the target T8, ELF3 (Homo sapiens, UniProt P78545 1-371).
T8 sequence: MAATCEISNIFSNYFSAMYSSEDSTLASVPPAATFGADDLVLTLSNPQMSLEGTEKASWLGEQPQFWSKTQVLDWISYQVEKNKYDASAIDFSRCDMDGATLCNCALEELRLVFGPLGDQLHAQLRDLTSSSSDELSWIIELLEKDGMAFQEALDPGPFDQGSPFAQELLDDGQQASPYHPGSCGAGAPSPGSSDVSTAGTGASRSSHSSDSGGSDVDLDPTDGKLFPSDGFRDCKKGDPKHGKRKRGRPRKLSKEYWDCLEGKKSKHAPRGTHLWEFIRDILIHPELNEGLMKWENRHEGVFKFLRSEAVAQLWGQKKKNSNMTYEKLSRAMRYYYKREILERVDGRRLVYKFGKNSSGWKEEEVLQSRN
The note with it: protein: recombinant; tags: N-terminal GST; dsDNA, one strand shown. In outline: as §1

A further assay addresses CRX (Homo sapiens, UniProt O43186 1-299). To be noted: protein: recombinant; tags: N-terminal GST; dsDNA, one strand shown. In outline: as §1
Another assay deals with ETV1 (Homo sapiens, UniProt P50549 1-477). The note with it: protein: recombinant; tags: N-terminal GST; dsDNA, one strand shown. The procedure, abridged:
as §1

CRX, sequence (O43186 whole entry): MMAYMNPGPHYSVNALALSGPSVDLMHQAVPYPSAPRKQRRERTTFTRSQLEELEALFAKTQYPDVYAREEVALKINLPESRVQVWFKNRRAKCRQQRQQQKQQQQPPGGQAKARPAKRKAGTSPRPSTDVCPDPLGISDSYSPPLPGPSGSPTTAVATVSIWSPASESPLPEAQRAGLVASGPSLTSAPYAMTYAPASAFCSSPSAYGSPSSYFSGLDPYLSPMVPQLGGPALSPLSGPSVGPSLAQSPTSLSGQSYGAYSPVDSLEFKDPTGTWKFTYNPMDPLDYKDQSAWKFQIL
ELF4, sequence (Q99607 whole entry): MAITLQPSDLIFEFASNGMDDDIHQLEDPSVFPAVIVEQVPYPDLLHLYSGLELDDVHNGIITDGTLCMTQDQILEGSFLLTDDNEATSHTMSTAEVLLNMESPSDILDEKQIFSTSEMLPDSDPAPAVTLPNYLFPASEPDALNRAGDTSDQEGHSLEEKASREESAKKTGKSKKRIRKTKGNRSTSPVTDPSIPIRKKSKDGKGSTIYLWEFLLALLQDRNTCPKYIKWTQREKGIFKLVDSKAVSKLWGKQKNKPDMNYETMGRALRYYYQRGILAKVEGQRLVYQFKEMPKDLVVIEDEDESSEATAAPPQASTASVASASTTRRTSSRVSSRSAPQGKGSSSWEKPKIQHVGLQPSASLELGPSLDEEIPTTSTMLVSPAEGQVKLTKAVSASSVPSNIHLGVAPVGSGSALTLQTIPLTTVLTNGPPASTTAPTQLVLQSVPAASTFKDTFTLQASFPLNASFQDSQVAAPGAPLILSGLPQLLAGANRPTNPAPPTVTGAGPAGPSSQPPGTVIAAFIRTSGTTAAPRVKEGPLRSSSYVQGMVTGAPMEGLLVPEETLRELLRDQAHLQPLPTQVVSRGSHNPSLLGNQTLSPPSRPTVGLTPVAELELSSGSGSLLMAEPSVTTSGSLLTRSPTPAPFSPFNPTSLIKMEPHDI
ELF1, sequence (P32519 whole entry): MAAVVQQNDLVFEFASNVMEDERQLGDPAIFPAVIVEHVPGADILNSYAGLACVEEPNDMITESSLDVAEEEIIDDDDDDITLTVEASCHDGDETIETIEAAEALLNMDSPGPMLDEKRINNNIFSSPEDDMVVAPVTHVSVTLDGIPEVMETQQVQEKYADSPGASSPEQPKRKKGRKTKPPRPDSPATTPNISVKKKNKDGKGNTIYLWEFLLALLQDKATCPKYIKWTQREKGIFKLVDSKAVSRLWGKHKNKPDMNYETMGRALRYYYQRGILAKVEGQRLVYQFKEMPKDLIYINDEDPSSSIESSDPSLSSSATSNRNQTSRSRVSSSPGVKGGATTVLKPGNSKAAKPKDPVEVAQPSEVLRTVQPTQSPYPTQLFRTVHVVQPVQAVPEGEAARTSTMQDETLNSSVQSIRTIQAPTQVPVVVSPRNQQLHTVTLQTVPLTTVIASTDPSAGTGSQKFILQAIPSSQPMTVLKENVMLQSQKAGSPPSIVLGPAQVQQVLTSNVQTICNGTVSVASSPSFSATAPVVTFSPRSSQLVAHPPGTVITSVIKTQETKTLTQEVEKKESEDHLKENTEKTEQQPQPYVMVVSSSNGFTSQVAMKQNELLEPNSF
ETV1, sequence (P50549 whole entry): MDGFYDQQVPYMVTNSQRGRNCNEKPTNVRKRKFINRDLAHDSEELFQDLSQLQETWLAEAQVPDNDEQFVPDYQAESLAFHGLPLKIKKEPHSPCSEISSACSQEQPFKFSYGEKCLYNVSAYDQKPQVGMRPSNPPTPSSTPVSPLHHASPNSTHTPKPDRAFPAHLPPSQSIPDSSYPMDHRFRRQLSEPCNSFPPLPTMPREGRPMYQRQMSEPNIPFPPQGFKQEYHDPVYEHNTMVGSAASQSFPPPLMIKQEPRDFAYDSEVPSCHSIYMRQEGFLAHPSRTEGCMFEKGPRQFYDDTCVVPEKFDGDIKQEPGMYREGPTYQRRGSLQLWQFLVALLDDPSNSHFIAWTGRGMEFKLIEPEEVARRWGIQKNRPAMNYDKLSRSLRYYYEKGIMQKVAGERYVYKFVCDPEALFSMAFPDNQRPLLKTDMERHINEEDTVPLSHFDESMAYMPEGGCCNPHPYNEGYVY
HSF1, sequence (Q00613 whole entry): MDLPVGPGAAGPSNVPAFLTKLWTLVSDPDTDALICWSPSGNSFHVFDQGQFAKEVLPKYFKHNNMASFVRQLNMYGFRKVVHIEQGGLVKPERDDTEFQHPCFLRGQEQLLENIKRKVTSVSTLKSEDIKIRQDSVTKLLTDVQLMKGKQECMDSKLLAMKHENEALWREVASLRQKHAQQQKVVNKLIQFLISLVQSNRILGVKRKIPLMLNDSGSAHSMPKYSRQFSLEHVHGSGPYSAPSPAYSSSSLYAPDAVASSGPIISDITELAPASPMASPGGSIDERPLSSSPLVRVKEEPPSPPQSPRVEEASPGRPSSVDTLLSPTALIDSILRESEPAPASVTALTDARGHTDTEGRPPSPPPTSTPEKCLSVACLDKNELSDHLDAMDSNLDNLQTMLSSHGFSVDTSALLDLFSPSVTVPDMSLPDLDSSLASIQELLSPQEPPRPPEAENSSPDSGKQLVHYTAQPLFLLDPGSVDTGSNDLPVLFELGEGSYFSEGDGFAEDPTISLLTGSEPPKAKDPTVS
ETV5, sequence (P41161 whole entry): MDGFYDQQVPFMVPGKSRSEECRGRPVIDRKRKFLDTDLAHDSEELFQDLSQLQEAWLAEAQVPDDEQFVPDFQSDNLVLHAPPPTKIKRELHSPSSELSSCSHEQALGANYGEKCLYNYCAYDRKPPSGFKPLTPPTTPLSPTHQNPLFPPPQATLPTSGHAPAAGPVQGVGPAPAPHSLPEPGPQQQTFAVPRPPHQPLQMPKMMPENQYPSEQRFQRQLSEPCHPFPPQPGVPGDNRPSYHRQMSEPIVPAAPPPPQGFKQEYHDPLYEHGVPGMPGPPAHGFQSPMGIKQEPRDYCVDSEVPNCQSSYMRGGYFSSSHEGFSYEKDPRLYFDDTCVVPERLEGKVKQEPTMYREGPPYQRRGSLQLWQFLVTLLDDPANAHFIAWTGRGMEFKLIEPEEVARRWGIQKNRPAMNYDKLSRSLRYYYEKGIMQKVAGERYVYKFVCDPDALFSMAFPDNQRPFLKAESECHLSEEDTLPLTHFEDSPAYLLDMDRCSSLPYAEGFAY

For CAAGAA, the binding signal with FLI1 was 1.03 fold enrichment (6-mer frequency, TF over GST control); with ELK1, 1.11 fold enrichment (6-mer frequency, TF over GST control); in the assay with GABPA it was 1.02 fold enrichment (6-mer frequency, TF over GST control); in the assay with ERG, 1.11 fold enrichment (6-mer frequency, TF over GST control); in the assay with ELF1, 1.03 fold enrichment (6-mer frequency, TF over GST control); in the assay with EHF it was 1.04 fold enrichment (6-mer frequency, TF over GST control). The binding signal with SPI1 was 1.06 fold enrichment (6-mer frequency, TF over GST control); with ELK3, 1.06 fold enrichment (6-mer frequency, TF over GST control); with ETV5, 1.09 fold enrichment (6-mer frequency, TF over GST control); in the assay with HSF1 it was 1.51 fold enrichment (6-mer frequency, TF over GST control); with SPIC, 1.09 fold enrichment (6-mer frequency, TF over GST control); with ELF4 it was 1.06 fold enrichment (6-mer frequency, TF over GST control). The binding signal in the assay with ELF3 is 1.11 fold enrichment (6-mer frequency, TF over GST control); with CRX it was 1.08 fold enrichment (6-mer frequency, TF over GST control); with ETV1, 1.05 fold enrichment (6-mer frequency, TF over GST control).
